From PubChem
PLK1 PBD block: blocks phosphopeptide binding to human PLK1 polo-box domain; Plk1 PBD binding of FITC phosphopeptide, fluorescence polarization; Potency, µM, actives largely listed as inhibitors; 360,000 compounds, 2.8% hits; AID 720504; also: series mostly up to about 57 µM; nearly all actives have a fitted effect of over 65% in size
BAZ2B block: inhibitors of human BAZ2B bromodomain. Potency, µM (top dose mostly 114 µM), usual class: inhibitors. 360,000 compounds, 4.4% hits. Q9UIF8. AlphaScreen BAZ2B-H3K14Ac peptide displacement; also: nearly all actives have a fitted effect of over 60% in size
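In this displacement format the biotinylated H3(5-23) peptide acetylated at Lys14 serves as ligand at 50 nM, with BAZ2B at 50 nM in PBS pH 7.4 containing 0.01% Tween-20. Donor and acceptor beads are 10 ug/mL final.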
JMJD2A Tudor: inhibitors of human JMJD2A Tudor domain | 390,000 compounds, 4.4% hits | AID 504339 | AlphaScreen JMJD2A-Tudor / H3K4me3 peptide binding | Potency, µM (titrated, usually from 114 µM), actives largely listed as inhibitors | O75164; also: nearly all actives have a fitted effect of over 50% in size
G9a inh: G9a (human) methyltransferase inhibition. AID 504332. Potency, µM (top dose mostly 102 µM), usual class: inhibitors. 350,000 compounds, 8.8% hits. G9a H3K9 monomethylation, AlphaScreen, 2 h. Q96KQ7; also: nearly all actives have a fitted effect of over 75% in size
Target sequence (Q96KQ7 913-1193 limits assumed): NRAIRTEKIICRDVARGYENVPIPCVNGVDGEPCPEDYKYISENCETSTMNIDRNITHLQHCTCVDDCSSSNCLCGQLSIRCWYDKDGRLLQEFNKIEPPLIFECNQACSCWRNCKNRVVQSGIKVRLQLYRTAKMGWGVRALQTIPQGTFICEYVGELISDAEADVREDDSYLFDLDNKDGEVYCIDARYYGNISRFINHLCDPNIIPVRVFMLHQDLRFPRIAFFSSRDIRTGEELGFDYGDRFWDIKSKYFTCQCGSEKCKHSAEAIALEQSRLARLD
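Readings reflect AlphaScreen signal from monomethyl-H3K9 antibody detection. HMT at 20 nM; substrate b-H3K9 500 nM; cofactor SAM 20 uM; 2 h RT reaction; compounds tested as titrations in qHTS with 15 min preincubation.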
HP1b chromo inh: HP1-beta chromodomain-methylated histone interaction inhibition | 390,000 compounds, 0.56% hits | AlphaScreen HP1-beta / biotin-H3K9me3 peptide binding | AID 540317 | P83916 | Potency, µM (series often up to 114 µM), most hits filed as inhibitors; also: nearly all actives have a fitted effect of over 70% in size
Target sequence (P83916 whole entry, looked up): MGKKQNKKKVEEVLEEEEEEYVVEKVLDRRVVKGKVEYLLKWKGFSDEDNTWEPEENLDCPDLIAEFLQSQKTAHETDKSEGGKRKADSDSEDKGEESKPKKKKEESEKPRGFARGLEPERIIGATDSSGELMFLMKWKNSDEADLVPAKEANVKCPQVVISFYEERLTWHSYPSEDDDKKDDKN
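HP1-beta protein (50 nM final) preincubated 30 min at room temperature with biotinylated H3(1-18)K9me3 peptide (50 nM) in PBS pH 7.4, 0.01% Tween-20, then compound added for 30 min. AlphaScreen streptavidin donor/nickel chelate acceptor beads (10 ug/mL final), 30 min dark, luminescence read.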
VDR inh: blocks the human vitamin D receptor. P11473. VDR-SRC2-3 peptide fluorescence polarization, 2 h. Potency, µM, hits mostly inhibitors. AID 504847. 400,000 compounds, 0.93% hits
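Fluorescence polarization assay measuring small-molecule disruption of VDR binding to the coregulator peptide SRC2-3. Compounds were pin-transferred (23 nl) into the reagent mix and incubated 2 h at room temperature before reading.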
Large screens that a line does not name were inactive; ! = a repeat was not active. Rows were chosen to be rich in hits. Some 11% of all compounds tested hit in one or more screens of this group. Calls follow the shape of the dose curve; as a rule, active = well fitted curve in the direction sought with a large enough effect; inconclusive = small, poorly fitted or top-dose-only effect, or another doubt; inactive = no such curve, though single readings can be large; an effect the other way counts as inactive or inconclusive.

COc1ccccc1N1CCN(C(=O)C(=O)c2c(C)n(C)c3ccccc23)CC1	none
O=C(Nc1ccc(Cl)cc1Cl)c1cc(S(=O)(=O)N2CCc3ccccc32)ccc1F	none (no result: PLK1 PBD block)
COC(=O)c1cc(NC(=S)NC(=O)c2ccccc2)ccc1N1CCOCC1	BAZ2B block inconclusive, G9a inh inconclusive
Cc1cccc(N2CCN(S(=O)(=O)c3cccc4nonc34)CC2C)c1 (stereo not drawn)	JMJD2A Tudor inconclusive, G9a inh 35.5µM (no result: BAZ2B block)
CCOC(=O)c1c(NC(=O)Cn2cnc([N+](=O)[O-])n2)sc2c1CCC(C)C2 (stereo not drawn)	none
Cc1onc(C(=O)Nc2ccccc2C(F)(F)F)c1[N+](=O)[O-]	none (no result: G9a inh)
Cc1ccccc1C(=O)OC(C)CN1CCN(C)CC1 (stereo not drawn)	none
CCOC(=O)c1c(-c2ccccc2)oc2ccc(OCC)cc12	none
COc1ccc(C(=O)Nc2ccc(S(=O)(=O)N3CCc4ccccc43)cc2)cc1	none (no result: BAZ2B block, G9a inh)
CC(C)Nc1cccc(S(=O)(=O)N2CCCN(S(=O)(=O)c3ccc4c(c3)OCCO4)CC2)c1	none (no result: PLK1 PBD block, BAZ2B block, G9a inh, HP1b chromo inh, VDR inh)
O=c1[nH]nc(CNc2ccc(OC(F)(F)F)cc2)c2ccccc12	none
Cc1ccc(C)c(CN2C(=O)c3ccccc3S(=O)c3ccc(C(=O)NCc4ccccc4)cc32)c1 (stereo not drawn)	none (no result: PLK1 PBD block)
CCOC(=O)c1c(-c2ccccc2)oc2ccc(O)cc12	BAZ2B block 71µM
CCCCc1ccc(N=N/C(C(=O)Nc2ccc(NC(C)=O)cc2OC)=C(/C)O)cc1	BAZ2B block inconclusive, JMJD2A Tudor inconclusive, G9a inh 35µM
COc1ccc(-c2c3c(=O)n(C)c(=O)n(C)c3cn2-c2cc(OC)ccc2OC)cc1	BAZ2B block inconclusive, JMJD2A Tudor inconclusive, G9a inh 45µM
O=C(CCN1CCCCC1)c1ccc2c(c1)OCCO2	PLK1 PBD block inconclusive, G9a inh 8.9µM
O=C(CSc1ncn[nH]1)Nc1ccc(Cl)c(S(=O)(=O)N2CCOCC2)c1	G9a inh 50µM (no result: BAZ2B block)
CC(C)CC1=NN2C(=N)/C(=C\c3coc4ccccc4c3=O)C(=O)N=C2S1	G9a inh inconclusive, VDR inh 79.4µM
CCCOc1ccc(C2C(C(=O)c3cc4ccccc4o3)=C(O)C(=O)N2c2cc(C)on2)cc1OC (stereo not drawn)	PLK1 PBD block inconclusive (no result: G9a inh)
COc1ccc(OC)c(C(c2nnnn2C2CCCC2)N2CCN(c3ccccc3F)CC2)c1 (stereo not drawn)	BAZ2B block 50.1µM
O=C1Nc2ccccc2C1=Nc1ccc(Br)cc1	VDR inh 22µM
Cc1ccc(C(=O)N(C)c2nnc(-c3ccncc3)s2)cc1	JMJD2A Tudor 79µM (no result: G9a inh)
O=[N+]([O-])c1ccc(SCCc2ccncc2)cc1	PLK1 PBD block 19µM, BAZ2B block 50µM, JMJD2A Tudor 50µM!, G9a inh 11µM, HP1b chromo inh inconclusive, VDR inh inconclusive
Cc1ccc(S(=O)(=O)n2nc(C)c(S(=O)(=O)N3CCOCC3)c2C)cc1	BAZ2B block inconclusive, JMJD2A Tudor inconclusive, G9a inh 35µM
O=C(COc1ccc(Br)cc1)N1CCN(c2ccc([N+](=O)[O-])c(N3CCCCC3)c2)CC1	JMJD2A Tudor inconclusive, G9a inh 35.5µM
Cc1ccc(S(=O)(=O)N2CCCCC2C(=O)NCc2ccco2)cc1 (stereo not drawn)	G9a inh 28.2µM, VDR inh inconclusive
Cc1ccc(C(=O)Nc2nnc(CC(=O)N/N=C/c3ccc(O)c(O)c3)s2)cc1	BAZ2B block 79µM, JMJD2A Tudor inconclusive
COc1ccc(NC2=NCC(=O)N2Cc2cccs2)cc1	none
CCCC1NC(C(=O)O)Cc2c1[nH]c1ccccc21 (stereo not drawn)	PLK1 PBD block 18.9µM, JMJD2A Tudor 15.8µM, VDR inh inconclusive (no result: G9a inh)
O=C(CCC(=O)N1CCCCCC1)NCc1ccc(F)cc1	none
